According to PubChem BioAssay (NCATS):
Results filed as inconclusive are left out. Some of the results follow. Where a call stands in place of a potency, no number is given. Activity calls are given as the source filed them. The call rests on the fitted dose curve; in most records, active means well fitted curve in the direction sought with a large enough effect; inconclusive means small, poorly fitted or top-dose-only effect, or another doubt; inactive means no such curve, though single readings can be large; an effect the other way counts as inactive or inconclusive.

What was measured:
[1] = target: DNA repair nuclease/redox regulator APEX1 (Homo sapiens) (UniProt P27695); assay: Confirmation qHTS Assay for Inhibitors of the Human Apurinic/apyrimidinic Endonuclease 1 (APE1) (AID 2572); details: purified APE1, fluorogenic abasic-site DNA cleavage; further: potency means the concentration at half of the fitted maximal effect; nearly all actives have a fitted effect of over 30% in size
In short: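 APE1 endonuclease activity was assessed as fluorescence released when the enzyme nicked a quenched abasic-site duplex (50 nM final). Compounds were preincubated with enzyme 15 min at room temperature before substrate addition.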

[2] = target: DNA repair nuclease/redox regulator APEX1 (Homo sapiens) (UniProt P27695); assay: qHTS FP-Based Assay for Inhibitors of the Human Apurinic/apyrimidinic Endonuclease 1 (APE1) (AID 2573); details: APE1 binding to TAMRA-labelled double-stranded DNA, fluorescence polarization displacement; series mostly up to 28.5 µM
[3] = target: Furin (Homo sapiens) (UniProt P09958); assay: Furin counterscreen qHTS for Zika virus inhibitors (AID 1347149); details: furin enzymatic counterscreen, fluorogenic substrate; series mostly up to 114 µM; further: nearly all actives have a fitted effect of over 70% in size; further: potency means the concentration at half of the fitted maximal effect
In short: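 Counterscreen measures cleavage of 2 microM BOC-RVRR-AMC, below its ~15 microM Km, by 5 nM full-length human furin at pH 7.0 after a 15-min compound preincubation. Inhibition derives from the 15-min fluorescence increase at 37C.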

[4] = Confirmatory screen GU Rhodamine qHTS for Zika virus inhibitors qHTS (AID 1347157); details: purified enzyme assay, Rhodamine110 substrate fluorescence, 15 min; series mostly up to 114 µM; further: nearly all actives have a fitted effect of over 70% in size; further: potency means the concentration at half of the fitted maximal effect
In short: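 Unlinked NS2B/NS3, 25 nM; Rhod110 peptide, 1.5 microM; compounds, up to 114 microM. Reaction run 15 min at RT in 10 mM Tris-HCl pH 8.0, 0.01% Tween 20; kinetic fluorescence change fitted with a 4-parameter Hill model.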

[5] = ZIKV-mCherry secondary qHTS for Zika virus inhibitors (AID 1347158); details: Vero cells, ZIKV-mCherry infection imaging, 48-72 h; series mostly up to 49.2 µM; further: top concentration of the series differs between compounds
In short: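 Read-out is percent infection: mCherry-positive Vero cells (nuclear-proximal intensity >450 RFU, 3 SD above negative controls) counted by high-content imaging of Hoechst-stained, PFA-fixed wells after 48-72 h with ZIKV-mCherry at MOI 1 and compound.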

[6] = Confirmatory screen NINDS Rhodamine qHTS for Zika virus inhibitors (AID 1347161); details: purified enzyme assay, Rhodamine110 substrate fluorescence, 15 min; series mostly up to 114 µM; further: nearly all actives have a fitted effect of over 60% in size; further: potency means the concentration at half of the fitted maximal effect
In short: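 qHTS dose-response: 25 nM linked protease, pH 8.0 Tris/Tween buffer, cpd titration, 15 min RT preinc, 1.5 microM Rhod110 peptide, 15 min reaction (~15% conversion), Ex480/Em540; 4-parameter Hill fit.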

[7] = test system: Zika virus NS2B-NS3 protease (linked); assay: 384 well plate NINDS AMC confirmatory qHTS for Zika virus inhibitors (AID 1347163); details: Recombinant NS2B-NS3 protease, Ac-VKTGKR-AMC fluorescence; series mostly up to 1 mM; further: potency means the concentration at half of the fitted maximal effect; nearly all actives have a fitted effect of over 50% in size
In short: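 Enzyme (5, 30 or 60 nM final) first met test compounds for ~15 min. The AMC-tagged peptide Ac-VKTGKR-AMC followed at 30 microM. Fluorescence was then recorded at 25 min and scaled against no-enzyme and no-inhibitor wells.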

[8] = test system: Zika virus NS2B-NS3 protease (linked construct); assay: 384 well plate NINDS Rhodamine confirmatory qHTS for Zika virus inhibitors (AID 1347164); details: rhodamine-110 peptide substrate fluorescence; series mostly up to 1 mM;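 further: fluorescence from protease cleavage of Ac-LKRR-rhodamine 110 substrate; nearly all actives have a fitted effect of over 65% in size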; further: potency means the concentration at half of the fitted maximal effect
In short: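 Linked protease at a final 5 nM, 30 nM or 60 nM was preincubated ~15 min with compounds, then given 10 microM Ac-LKRR-Rhodamine 110. Fluorescence (ex 485/em 538 nm) after 25 min in the dark at room temperature.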

[9] = Tertiary RLuc qRT-PCR qHTS assay for Zika virus inhibitors (AID 1347169); details: infected Vero cells, reporter luminescence, 48-72 h; series mostly up to 1.74 µM; further: top concentration of the series differs between compounds; nearly all actives have a fitted effect of over 55% in size
In short: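 Vero cells (1,000 per well) plated overnight at 37 degrees C, treated with compound in DMSO, then infected with recombinant ZIKV-RLuc (Cambodian) at MOI 1-2 for 48-72 hrs. Live-cell Renilla luciferase substrate added; luminescence read after 1-1.5 hrs.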

[10] = test system: Zika virus NS2B-NS3 protease (linked construct); assay: Confirmatory screen NINDS AMC qHTS for Zika virus inhibitors (AID 1347152); details: Purified linked NS2B-NS3, AMC substrate fluorescence; series mostly up to 110 µM; further: nearly all actives have a fitted effect of over 70% in size; further: potency means the concentration at half of the fitted maximal effect
In short: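 Purified NS2B-NS3 protease with NS2B hydrophilic domain linked to NS3 protease domain by flexible linker, 1 nM final in 10 mM Tris-HCl pH 8.0, 0.01% Tween 20. Compounds preincubated 15 min, room temperature; Bz-Nle-KRR-AMC 10 microM (Km 18.3 µM); 15-min fluorescence change, 4-parameter Hill fit.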

[11] = target: Cytochrome P450 3A4 (Homo sapiens) (UniProt P08684); assay: qHTS Assay for Inhibitors and Substrates of Cytochrome P450 3A4 (AID 884); details: recombinant CYP3A4, Luciferin-PPXE luminescence; series mostly up to 57.1 µM; further: potency means the concentration at half of the fitted maximal effect; nearly all actives have a fitted effect of over 50% in size
In short: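 Luminescent readout of luciferin produced by CYP3A4 (20 nM) dealkylation of Luciferin-PPXE, 25 uM (its KM). NADPH-driven reaction ran 60 min at RT after 10 min compound preincubation; data scaled to 57 uM ketoconazole as 100% inhibition.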

[12] = target: Cytochrome P450 3A4 (Homo sapiens) (UniProt P08684); assay: qHTS Assay for Activators of Cytochrome P450 3A4 (AID 885); details: recombinant CYP3A4, Luciferin-PPXE luminescence, 60 min; series mostly up to 57.1 µM; further: nearly all actives have a fitted effect of over 65% in size
In short: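 Activators are scored by enhanced luminescence from CYP3A4 conversion of luciferin-PPXE (25uM, equal to KM) to luciferin, after 60 min at RT with an NADPH-regenerating system.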

[13] = Confirmation and Secondary Assay for Modulators of Hemoglobin Beta Chain Splicing at IVS2 654 locus (AID 910); details: HeLa EGFP-654 splicing reporter, GFP fluorescence, 48 h; series mostly up to 46.1 µM;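 further: per-well total GFP intensity by laser scanning cytometry after 2-day treatment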
In short: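 HeLa cells stably carrying EGFP interrupted by mutant beta-globin IVS2-654 intron (CMV-driven) were treated with compound for 2 days at 37C; corrected splicing was scored as total peak GFP intensity per well (488 nm excitation, 500-520 nm emission).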

[14] = target: Ubiquitin carboxyl-terminal hydrolase 1 (Homo sapiens) (UniProt O94782); assay: Inhibitors of USP1/UAF1: Pilot qHTS (AID 504865); details: purified USP1/UAF1, Ub-rhodamine cleavage fluorescence; series mostly up to 114 µM; further: potency means the concentration at half of the fitted maximal effect; nearly all actives have a fitted effect of over 35% in size
In short: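 USP1/UAF1 complex (1nM) preincubated with compound 15 min at room temperature, then Ub-Rho substrate (150nM final) added. Fluorescence read kinetically at 480/540 nm, 6 reads every 60 seconds. Buffer: 50mM HEPES pH 7.8, 0.5mM EDTA, 0.1 mg/ml BSA, 1mM TCEP, 0.01% Tween-20.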

[15] = test system: Zika virus NS2B-NS3 protease; assay: Primary screen GU AMC qHTS for Zika virus inhibitors (AID 1347154); details: Zika NS2B-NS3 unlinked protease, AMC fluorogenic substrate; series mostly up to 54.1 µM; further: nearly all actives have a fitted effect of over 70% in size
In short: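 Unlinked Zika NS2B hydrophilic domain/NS3 protease domain noncovalent complex (25 nM final) in 10 mM Tris-HCl pH 8.0, 0.01% Tween 20, with AMC peptide substrate. Fluorescence (ex 340, em 450 nm) change over 15 min, room temperature; percent inhibition fitted to 4-parameter Hill equation.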

[16] = Primary qHTS for small molecule stabilizers of the endoplasmic reticulum resident proteome: Secreted ER Calcium Modulated Protein (SERCaMP) assay (AID 1508630); details: SH-SY5Y GLuc-SERCaMP (Gaussia luciferase released on ER calcium loss) secretion, thapsigargin, luminescence; series mostly up to 38.4 µM
In short: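 The SH-SY5Y reporter protocol was run at 3 concentrations up to 38.3 uM (primary) or 11 concentrations (follow-up): 16 h compound, 100 nM thapsigargin for 4 h, then extracellular luciferase luminescence.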

[17] = test system: Zika virus NS2B-NS3 protease (unlinked complex); assay: Confirmatory screen GU AMC qHTS for Zika virus inhibitors (AID 1347153); details: Recombinant NS2B-NS3 protease, AMC substrate fluorescence; series mostly up to 111 µM
In short: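 Fluorescence change (ex 340/em 450 nm) over 15 min, ~20% substrate conversion, normalized to no-inhibitor and no-enzyme controls, then Hill-fitted. Unlinked protease at 25 nM; AMC peptide 10 µM.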

Chain of Furin (Homo sapiens) (P09958 whole entry, looked up): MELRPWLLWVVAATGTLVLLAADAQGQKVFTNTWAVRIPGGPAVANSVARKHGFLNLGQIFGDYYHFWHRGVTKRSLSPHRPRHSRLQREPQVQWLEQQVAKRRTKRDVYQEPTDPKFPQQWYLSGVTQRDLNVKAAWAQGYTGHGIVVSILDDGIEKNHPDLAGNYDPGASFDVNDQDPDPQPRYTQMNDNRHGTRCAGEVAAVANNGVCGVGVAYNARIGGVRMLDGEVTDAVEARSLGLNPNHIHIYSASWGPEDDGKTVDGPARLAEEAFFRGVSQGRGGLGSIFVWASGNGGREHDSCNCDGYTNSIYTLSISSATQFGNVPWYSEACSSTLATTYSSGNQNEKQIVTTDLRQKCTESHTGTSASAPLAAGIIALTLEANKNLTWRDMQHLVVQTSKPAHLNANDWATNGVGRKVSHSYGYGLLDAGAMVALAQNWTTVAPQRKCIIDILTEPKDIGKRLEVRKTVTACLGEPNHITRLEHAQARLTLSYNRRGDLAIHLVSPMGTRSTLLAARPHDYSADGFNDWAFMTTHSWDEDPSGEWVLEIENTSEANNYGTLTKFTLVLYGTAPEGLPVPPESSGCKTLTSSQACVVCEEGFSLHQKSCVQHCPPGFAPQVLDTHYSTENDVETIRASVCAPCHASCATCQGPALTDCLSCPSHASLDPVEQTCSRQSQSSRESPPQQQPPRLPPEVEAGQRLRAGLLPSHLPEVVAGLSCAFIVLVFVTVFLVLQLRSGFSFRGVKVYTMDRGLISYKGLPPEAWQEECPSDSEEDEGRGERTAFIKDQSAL
Chain of Cytochrome P450 3A4 (Homo sapiens) (P08684 whole entry, looked up): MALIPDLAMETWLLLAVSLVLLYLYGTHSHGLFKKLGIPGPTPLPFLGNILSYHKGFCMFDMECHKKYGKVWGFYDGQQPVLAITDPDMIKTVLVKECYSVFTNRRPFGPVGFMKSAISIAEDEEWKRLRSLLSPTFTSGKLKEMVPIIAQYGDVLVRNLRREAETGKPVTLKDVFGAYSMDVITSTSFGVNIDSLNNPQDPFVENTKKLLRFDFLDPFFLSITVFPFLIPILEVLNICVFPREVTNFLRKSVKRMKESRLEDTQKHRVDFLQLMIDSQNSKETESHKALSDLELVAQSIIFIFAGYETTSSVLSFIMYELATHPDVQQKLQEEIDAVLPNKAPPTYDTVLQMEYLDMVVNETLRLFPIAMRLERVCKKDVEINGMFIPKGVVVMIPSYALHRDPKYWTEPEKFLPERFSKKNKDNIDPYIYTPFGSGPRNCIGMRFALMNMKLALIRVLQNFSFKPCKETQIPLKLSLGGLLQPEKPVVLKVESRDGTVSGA
Chain of DNA repair nuclease/redox regulator APEX1 (Homo sapiens) (P27695 whole entry, looked up): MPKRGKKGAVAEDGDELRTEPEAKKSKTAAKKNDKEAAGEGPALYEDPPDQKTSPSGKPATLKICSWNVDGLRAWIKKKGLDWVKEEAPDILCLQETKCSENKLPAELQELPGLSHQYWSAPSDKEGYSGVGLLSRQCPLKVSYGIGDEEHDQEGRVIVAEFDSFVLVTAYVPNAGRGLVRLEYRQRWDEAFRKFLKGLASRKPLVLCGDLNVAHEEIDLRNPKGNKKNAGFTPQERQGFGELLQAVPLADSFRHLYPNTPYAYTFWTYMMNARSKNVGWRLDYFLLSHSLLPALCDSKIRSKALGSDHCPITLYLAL
Chain of Ubiquitin carboxyl-terminal hydrolase 1 (Homo sapiens) (O94782 whole entry, looked up): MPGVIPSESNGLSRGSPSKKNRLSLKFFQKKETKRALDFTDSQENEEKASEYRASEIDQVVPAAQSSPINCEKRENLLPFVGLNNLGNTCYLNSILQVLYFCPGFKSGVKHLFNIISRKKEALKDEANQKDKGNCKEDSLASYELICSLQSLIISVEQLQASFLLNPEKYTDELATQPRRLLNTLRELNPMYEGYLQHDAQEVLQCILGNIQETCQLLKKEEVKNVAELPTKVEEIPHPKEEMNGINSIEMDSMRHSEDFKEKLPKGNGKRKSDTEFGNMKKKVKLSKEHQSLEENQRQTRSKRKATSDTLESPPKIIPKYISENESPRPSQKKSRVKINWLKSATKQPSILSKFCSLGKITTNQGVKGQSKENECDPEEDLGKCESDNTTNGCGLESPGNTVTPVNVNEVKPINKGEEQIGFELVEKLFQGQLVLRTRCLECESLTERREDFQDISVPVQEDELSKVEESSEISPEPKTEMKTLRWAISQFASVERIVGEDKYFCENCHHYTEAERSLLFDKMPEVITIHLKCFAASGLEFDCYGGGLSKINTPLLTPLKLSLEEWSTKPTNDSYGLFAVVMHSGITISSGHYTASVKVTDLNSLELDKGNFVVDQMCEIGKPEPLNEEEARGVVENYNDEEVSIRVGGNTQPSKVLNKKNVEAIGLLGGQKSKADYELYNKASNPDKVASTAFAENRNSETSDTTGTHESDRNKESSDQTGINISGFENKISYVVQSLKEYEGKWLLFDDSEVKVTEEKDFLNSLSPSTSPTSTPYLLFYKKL

For `O=c1c(O)c(Br)ccc2c(Br)c(O)c(O)c(O)c12`, the Potency [1] was 0.316 µM (active), the outcome [2] was “inactive” and the Potency [3] was 23.5 µM (active). For the same compound, the Potency [4] was 39.8 µM (active), the Potency [5] was “inactive” and the Potency [6] was 7.94 µM (active). The Potency [7] was 158 µM (active), the Potency [8] was 89.1 µM (active) and the Potency [9] was “inactive”.
With `Cc1ccc(C(=O)Nc2ccc(C(=O)OCc3cc(=O)n4c5c(sc4n3)CCCC5)cc2)cc1` the Potency [3] was 41.8 µM (active) and the Potency [4] was “inactive”.
With `N#Cc1ccccc1OCC1CN(Cc2cccc(C(F)(F)F)c2)C(=O)c2c(ccnc2-c2ccc(OCC(=O)O)cc2)O1` (stereo unspecified) the Potency [3] was “inactive”, the Potency [10] was “inactive” and the Potency [5] was “inactive”. For the same compound, the Potency [7] was 70.8 µM (active), the Potency [8] was 56.2 µM (active) and the Potency [9] was “inactive”.
For `O=c1cc(-c2cc(O)c(O)c(O)c2)oc2cc(O)cc(O)c12`, the Potency [11] was 20 µM (active), the Potency [12] was “inactive” and the outcome [13] was “inactive”. The Potency [14] was 35.5 µM (active), the Potency [3] was “inactive” and the Potency [4] was 44.7 µM (active). For the same compound, the Potency [5] was “inactive”, the Potency [6] was 31.6 µM (active) and the Potency [7] was 63.1 µM (active). The Potency [8] was “inactive” and the Potency [9] was “inactive”.
With `N#Cc1ccc(OCC2CN(Cc3cccc(C(F)(F)F)c3)C(=O)c3c(ccnc3-c3ccc(OCC(=O)O)cc3)O2)cc1` (stereo unspecified) the Potency [3] was “inactive”, the Potency [10] was “inactive” and the Potency [5] was “inactive”. For the same compound, the Potency [8] was 39.8 µM (active) and the Potency [9] was “inactive”.
With `CCOC(=O)c1c(-c2ccccc2)oc2ccc(NS(=O)(=O)c3ccc(C(C)C)cc3)cc12` the Potency [3] was 46.9 µM (active) and the Potency [4] was “inactive”.
In the case of `Cc1cc(=O)c2c(O)c3c(O)cc(O)c4c5c(O)cc(O)c6c(O)c7c(=O)cc(C)c8c1c2c(c34)c(c65)c78`, the Potency [3] is reported as “inactive”, the Potency [15] is reported as “inactive” and the Potency [4] is reported as “inactive”. The Potency [6] was “inactive”, the Potency [9] was “inactive” and the Potency [16] was “inactive”.
With `C[C@@H](NC(=O)c1ccc(Cl)cc1)c1c(-c2ccc(F)cc2)noc1C(=O)O` the Potency [3] was “inactive”, the Potency [10] was “inactive” and the Potency [5] was “inactive”. For the same compound, the Potency [9] was “inactive”.
For `O=C(Nc1c(C(=O)O)oc2ccccc12)c1ccc(C(F)(F)F)cc1`, the Potency [3] was “inactive”, the Potency [4] was 15.8 µM (active) and the Potency [5] was “inactive”. For the same compound, the Potency [6] was 25.1 µM (active), the Potency [7] was 316 µM (active) and the Potency [8] was 100 µM (active).
In the case of `Nc1cc(N)c(N=Nc2ccc(S(=O)(=O)Nc3nccs3)cc2)cc1N=Nc1ccc(S(=O)(=O)Nc2nccs2)cc1`, the Potency [3] is reported as 39.8 µM (active), the Potency [10] is reported as 12.6 µM (active) and the Potency [6] is reported as 3.55 µM (active). For the same compound, the Potency [8] was 20 µM (active) and the Potency [9] was “inactive”.
With `O=C(O)COc1ccc(-c2nccc3c2C(=O)N(Cc2cccc(C(F)(F)F)c2)CC(CNC(=O)c2cccc(Cl)c2)O3)cc1` (stereo unspecified) the Potency [3] was “inactive”, the Potency [17] was 49.4 µM (active) and the Potency [8] was 22.4 µM (active). For the same compound, the Potency [9] was “inactive”.
For `N#CC(C#N)=C(N)/C(C#N)=C/c1cc(O)c(O)c(O)c1`, the Potency [3] was “inactive”, the Potency [15] was “inactive” and the Potency [4] was 44.7 µM (active). For the same compound, the Potency [5] was “inactive”, the Potency [6] was 31.6 µM (active) and the Potency [8] was “inactive”. The Potency [9] was “inactive”.
In the case of `Cc1oc2c(cc(NS(=O)(=O)c3ccc(Cl)cc3)c3ccccc32)c1C(=O)OCc1ccccc1`, the Potency [3] is reported as “inactive”, the Potency [4] is reported as 28.2 µM (active) and the Potency [5] is reported as “inactive”. For the same compound, the Potency [6] was 39.8 µM (active).
